GIRK2 activator – Activators of human GIRK2-containing channels; P48051; HEK293 GIRK2/NPY4 cells, thallium flux fluorescence; activation (% efficacy), % for hits at 37.5 µM; 34,000 tested, under 10 active;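 active means primary screen hit, no activity in plain HEK293 cells, and in GIRK2-only cells above 5% efficacy rising with concentration; inactive means the rest, including fluorescent compounds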;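 further: efficacy is normalized control-subtracted fluorescence 15 s after thallium addition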
GluA2 TARP mod – GluA2-stargazin AMPA receptor complex modulation. O88602+P19491. HEK293 GluA2+stargazin, membrane potential dye (FDSS), glutamate EC50; hits were called plate by plate, in both directions. calls only at 30 µM. hit rate 3.5% among 40,000. AID 1259245;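 active means any of four per-well response measures lying three or more SD from its plate-wide compound average, in either direction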
Starred values were filed as active, the others as inactive; i = inactive; nt = no result shown; + = active, no number; ! = a repeat was not active; [ ] = remark or other dose. This excerpt belongs to a sample that is enriched for hits.

SMILES	GIRK2 activator	GluA2 TARP mod
COc1ccc(C(=O)Nc2nnc(-c3cccs3)o2)cc1OC	nt	+
COc1cccc(N2C(=O)/C(=C/c3ccncc3)SC2=S)c1	nt	i
Cc1cn2c3c(=O)[nH]c(=O)n(C)c3nc2n1CCCN1CCOCC1	i	+
Cc1nc(NCCNC(=O)c2ncccn2)cc(N2CCOCC2)n1	i	+
COc1ccc(NC(=O)C(C)Sc2nnnn2-c2ccccc2)cc1 (stereo not given)	nt	i
Cn1c(=O)c2cc(C(=O)Nc3ccccc3F)sc2n(C)c1=O	i	+
CC(C)c1ccc(NC(=O)C(=O)NCC(c2cccn2C)N2CCOCC2)cc1 (stereo not given)	i	i
Cc1cccc(-n2nc3c(c2-n2cccc2)CN(C(=O)/C=C/c2ccco2)C3)c1	i	i
Cn1nc(-c2cccc(NC(=O)Nc3ccccc3)c2)ccc1=O	i	i
COc1ccc(S(=O)(=O)NCC(C)(O)C2CC2)cc1Cl (stereo not given)	i	i
O=C(Nc1cccc(Cl)c1)N1CCC2(CC1)NC(=O)N(Cc1ccccc1)C2=O	i	+
CCOc1ccc(NC(=O)C23CC4CCC(CC(C4)C2)C3)cc1	nt	+
O=C(Nc1nc(-c2cccnc2)cs1)C1CCN(S(=O)(=O)c2cccs2)CC1	nt	i
O=S(=O)(NCCNc1ccc(Nc2ccccn2)nn1)c1ccc(F)cc1	i	i
Cc1cc(NC(=O)Cn2cnc(-c3ccccc3)cc2=O)no1	i	i
O=C(c1cc2ccccc2[nH]1)N1CCC(c2nnc(-c3ccco3)s2)CC1	i	i
CC(C)N1CCc2c(sc(NC(=O)c3ccn(C)n3)c2C(N)=O)C1	i	i
O=C(/C=C/c1ccc2c(c1)OCO2)Nc1ccc2c(c1)CN(C(=O)C1CC1)CC2	i	i
CC1CC(C)CN(c2nc3c(c(=O)n(C)c(=O)n3C)n2CC(=O)O)C1 (stereo not given)	nt	i
CCN1CCc2c(sc(NC(=O)CSc3ccc(OC)cc3)c2-c2nc3ccccc3s2)C1	nt	i
Cc1noc(CNC(=O)COc2ccc3ccccc3c2)n1	i	nt
O=C(NCC1CCN(S(=O)(=O)C2CC2)CC1)C(=O)Nc1cccc(C(F)(F)F)c1	i	i
CCOC(=O)c1c(SCC(=O)NCC2CCCO2)nc(=O)[nH]c1C (stereo not given)	i	i
CCN1CCc2nc(N)sc2C1	i	+
CC(C)Cn1c(-c2ccc([N+](=O)[O-])cc2)nc2c(c(=O)c3ccccc3n2C)c1=O	nt	+
SMILES	GIRK2 activator	GluA2 TARP mod
CCN(CC)CCSc1ccnc2c1c(=O)n(C)c(=O)n2C	i	+
COC(=O)c1ccc(C(=O)OC)c(NC(=O)C(C)N2C(=O)c3ccccc3S2(=O)=O)c1 (stereo not given)	nt	i
O=C(NC(c1ccccc1)c1ccccc1)N1CCC(c2cccs2)CC1	i	i
O=C(CN1CCC(COCc2ccccc2)CC1)Nc1ccc2c(c1)OCCO2	i	i
COc1ccccc1NC(=O)C(C)Sc1nnnn1-c1ccc(Cl)cc1 (stereo not given)	nt	i
COCCNC(=O)c1nnn(-c2ccccc2)c1CSc1ncccn1	i	i
COc1ccc(OCCCN2C(=O)C3(OCCCO3)c3cccc(C)c32)cc1	i	+!
CC(C)(C)n1ncc2c(=O)n(NC(=O)c3cc(Br)ccc3Cl)cnc21	i	+
CCOC(=O)c1c(NC(=O)COc2ccc(Cl)cc2)sc2c1CCN(Cc1ccccc1)C2	nt	+
COc1cccc(C(CNC(=O)C2(c3cccs3)CCCC2)N2CCOCC2)c1 (stereo not given)	i	+
COc1cc(-c2nnc(NC(=O)c3ccc(OC(C)C)cc3)o2)cc(OC)c1OC	nt	i
Cc1nnsc1C(=O)N1CCC(CNC(=O)c2c(-c3ccccc3Cl)noc2C)CC1	i	i
CC(C)Sc1cccc(C(=O)Nc2sccc2C(N)=O)c1	nt	+
Cc1ccc(S(=O)(=O)NCc2ccccc2)c(C)c1N(C)S(=O)(=O)c1ccccc1	nt	i
CCOC(=O)c1c(NC(=O)c2ccc(S(=O)(=O)N(C)C3CC3)cc2)sc2c1CCN(CC)C2	i	+
COc1ccc(NC(=O)CSc2ccc(NC(=O)c3ccco3)nn2)cc1OC	i	+
O=C(NCC1CCN(S(=O)(=O)C2CC2)CC1)C(=O)Nc1ccccc1Cl	i	i
Cn1ccc(C(=O)N(Cc2cccnc2)c2nc3c(Cl)cccc3s2)n1	i	i
COc1ccc(OC)c(S(=O)(=O)NCCOc2ccc(-c3ccc(C)cc3)nn2)c1	i	i
COc1ccc(OC)c(C(=O)/C=C/c2ccccc2Cl)c1	nt	+
Cc1cn2c3c(=O)n(Cc4ccccc4Cl)c(=O)n(C)c3nc2n1CCO	i	i
Nc1c(C(=O)NCc2ccc(Cl)cc2)nnn1-c1ccc(F)cc1	i	i
CCOc1cc(/C=C2\SC(=S)N(c3ccccc3Br)C2=O)ccc1O	nt	i

Screening data (PubChem BioAssay)
